PubChem BioAssay (Tox21)
Records with an inconclusive call do not appear. Entries that show only a call come without a potency. Some structures have more than one record in an assay (separate samples or runs), and their calls can disagree. The source made the active and inactive calls. The call rests on the fitted dose curve; in most records, active means well fitted inhibition curve with a large enough effect in the repeat runs; inconclusive means weak or mixed curves, or effect the other way; inactive means no such curve, though single readings can be large or run the other way.

Assay: qHTS assay to identify small molecule antagonists of the retinoic acid receptor (RAR) signaling pathway (AID 1159552; further: nearly all actives have a fitted effect of over 50% in size)
Settings: C3RL4 RARE luciferase reporter, retinol-stimulated, 6 h; series mostly up to 92.4 µM
Source text: National Center for Advancing Translational Sciences [NCATS]
NIH Chemical Genomics Center [NCGC]
U.S. Environmental Protection Agency [EPA]
National Institutes of Environmental Health Sciences [NIEHS]
National Toxicology Program [NTP]
U.S. Food and Drug Administration [FDA]
All-trans Retinoic acid (atRA) is the potent natural metabolite of retinol and plays an important role in normal embryonic development and maintenance of cellular phenotype in adult animals. atRA is the activating ligand for the retinoic acid receptors (RARs) which form heterodimers with retinoid X receptors (RXRs) on the retinoic acid response element (RARE). Through activation of the RAR/RXRs nuclear receptors, atRA regulates the transcription of a large number of protein-coding genes and regulatory RNAs. Intracellular levels of atRA are controlled by the retinol signaling pathway (RSP) that regulates the biosynthesis and catabolism of atRA to maintain physiological levels. Chemicals that interfere with the RSP can cause abnormal intracellular levels of atRA and therefore are potential developmental toxicants. To assess compounds for the potential adverse effect on embryonic development through interfering with retinol signaling, a cell-based RARE luciferase reporter gene assay was used. C3RL4 cell line (OARSA/CFSAN/FDA, Laurel, MD) was used to screen Tox21 10K compound library for identifying inhibitors of the RSP.
Tox21 Assay Protocol Summary:
C3RL4 cells were seeded at 1,000/well in 4 uL of assay medium into white solid 1,536-well tissue culture plates (Greiner Bio-One North America Inc. Monroe, NC) using a Multidrop Combi (Thermo Scientific, Waltham, MA) dispenser. After incubation at 37 C and 5% CO2 for an overnight, 23 nL of compounds dissolved in DMSO, positive control or DMSO only were transferred by a Pintool station (Kalypsys, San Diego, CA). One ul of 1 uM (final concentration) of Retinol was added right after the compound addition by using a Flying Reagent Dispenser (FRD) (Aurora Discovery, San Diego, CA). After 6 hr incubation at 37 C and 5% CO2, 5 uL of Amplite Luciferase reagent (AAT Bioquest Inc. Sunnyvale, CA) was added to each assay plate using an FRD. Luminescence was quantified on a ViewLux plate reader (PerkinElmer, Waltham, MA) after 30 min incubation at room temperature.
Potency means the concentration at half of the fitted maximal effect.

| Compound | Potency |
| --- | --- |
| C=CCCCCCCCCCC | inactive |
| CC1=CC(C)(C)Nc2ccccc21 | inactive |
| CC(=O)[C@@]1(O)CC[C@H]2[C@@H]3C[C@H](C)C4=CC(=O)C=C[C@]4(C)[C@@]3(F)[C@@H](O)C[C@@]21C | inactive |
| COc1ccc(C(=O)c2ccccc2O)c(O)c1 | inactive |
| CC1(C)O[C@@H]2C[C@H]3[C@@H]4C[C@H](F)C5=CC(=O)C=C[C@]5(C)[C@@]4(F)[C@@H](O)C[C@]3(C)[C@]2(C(=O)CO)O1 | inactive |
| COc1ccc2nc(N)sc2c1 | inactive |
| Nc1ccc2c(O)cc(S(=O)(=O)O)cc2c1 | inactive |
| C=C[Si](OCCOC)(OCCOC)OCCOC | inactive |
| CCO[Si](CCCNC(N)=O)(OCC)OCC | inactive |
| CC(C)(C)c1cccc(C(C)(C)C)c1O | inactive |
| CC(=O)Oc1c(C)c(C)c2c(c1C)CC[C@@](C)(CCC[C@H](C)CCC[C@H](C)CCCC(C)C)O2 | inactive |
| CCc1cccc2c3c([nH]c12)C(CC)(CC(=O)O)OCC3 (stereo not given) | inactive |
| c1ccc2c(c1)ccc1ncccc12 | inactive |
| C=CC(=O)OCCCC | inactive |
| CN1CCOCC1 | inactive |
| CCCCCCCC/C=C\CCCCCCCC(=O)O | inactive |
| O=C(O)CCCCCCCCCCCC(=O)O | inactive |
| NCCS(=O)(=O)O | inactive |
| CN(Cc1cnc2nc(N)nc(N)c2n1)c1ccc(C(=O)N[C@@H](CCC(=O)O)C(=O)O)cc1 | inactive |
| CCCCCCOCCOCCO | inactive |

| Compound | Potency |
| --- | --- |
| OCCNCCO | inactive |
| Nc1cc([N+](=O)[O-])ccc1C(=O)O | inactive |
| O=Cc1ccccc1C=O | 30.6 µM (active) and inactive |
| O=C(O)c1cc(=O)[nH]c(=O)[nH]1 | inactive |
| CC[C@]12CCCN3CCc4c(n(c5ccccc45)[C@@](O)(C(=O)OC)C1)[C@@H]32 | inactive |
| Nc1ccc2c(c1)C(=O)c1ccccc1C2=O | inactive |
| O=[Se](O)O | inactive |
| C=CCOC(=O)C(=C)C | inactive |
| Cc1ccc(C)c(O)c1 | inactive |
| Cc1ccc([N+](=O)[O-])c(C)c1 | 6.11 µM (active) and inactive |
| Cc1ccc(C(C)(C)C)cc1 | inactive |
| CCCCCC1C(=O)CCC1CC(=O)OC (stereo not given) | inactive |
| Cc1ccc(S(=O)(=O)O)cc1C | inactive |
| C=CC(C)(O)CCC=C(C)C (stereo not given) | inactive |
| c1ccc2c(c1)[nH]c1ccccc12 | inactive |
| COCCOCCOCCO | inactive |
| c1ccc2cc3ccccc3cc2c1 | inactive |
| C/C=C/C(=O)N(CC)c1ccccc1C | inactive |
| O=C(O)c1ccc(O)cc1 | inactive |
| Nc1cc(Cl)c(N)c(Cl)c1 | inactive |
